Results taken from PubChem BioAssay (Tox21).
Unmarked numbers belong to inactive results. Records with an inconclusive call do not appear. A call without a number means that no potency is given here. The source made the active and inactive calls. Calls follow the shape of the full dose curve.

These molecules were tested against Acetylcholinesterase (Homo sapiens) (UniProt P22303) (assay: Acetylcholinesterase (AChE) small molecule antagonists: colormetric cell-based qHTS assay (AID 1347395; also: nearly all actives have a fitted effect of over 30% in size)). Settings: SH-SY5Y cells AChE activity, colorimetric (Ellman); series mostly up to 115 µM.
How it was run: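 Colorimetric read-out: DTNB detects thiocholine released when cellular AChE in SH-SY5Y cells hydrolyses acetylthiocholine. Cells attached overnight, received compound for 30 min at 37 C, then substrate mix for 90 min at 37 C.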

Acetylcholinesterase (Homo sapiens), sequence (P22303 whole entry, looked up): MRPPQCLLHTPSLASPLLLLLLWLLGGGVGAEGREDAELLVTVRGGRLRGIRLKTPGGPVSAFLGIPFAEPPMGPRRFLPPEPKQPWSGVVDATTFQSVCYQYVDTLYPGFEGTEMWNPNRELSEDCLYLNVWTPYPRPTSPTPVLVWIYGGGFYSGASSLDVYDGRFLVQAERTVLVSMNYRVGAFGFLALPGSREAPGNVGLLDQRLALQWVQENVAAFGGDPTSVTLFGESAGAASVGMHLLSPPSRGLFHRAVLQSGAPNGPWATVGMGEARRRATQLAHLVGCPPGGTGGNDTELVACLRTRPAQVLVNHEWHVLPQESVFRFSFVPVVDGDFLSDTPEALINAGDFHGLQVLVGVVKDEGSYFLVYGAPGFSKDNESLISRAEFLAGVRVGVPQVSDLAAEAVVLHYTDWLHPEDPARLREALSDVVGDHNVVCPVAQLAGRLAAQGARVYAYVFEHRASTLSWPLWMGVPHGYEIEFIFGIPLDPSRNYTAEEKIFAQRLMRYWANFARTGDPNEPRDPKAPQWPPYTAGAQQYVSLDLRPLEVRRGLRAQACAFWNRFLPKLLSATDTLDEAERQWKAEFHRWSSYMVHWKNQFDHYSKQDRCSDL

Compound | Potency
O=C1c2ccccc2CCc2ccccc21 | inactive
CCCOC(=O)c1ccc(C(=O)OCCC)nc1 | inactive
O=C(O)c1[nH]n(-c2ccc(S(=O)(=O)O)cc2)c(=O)c1N=Nc1ccc(S(=O)(=O)O)cc1 | inactive
CCC(C)(C)C1CCCCC1OC(C)=O (centres undefined) | inactive
COc1ccc(C(=O)/C(Br)=C\C(=O)O)cc1 | inactive
CCOc1ccc(NC(C)=O)cc1N | inactive
ClC/C=C\CCl | inactive
c1ccc2sc(SSN3CCOCC3)nc2c1 | inactive
OC1(c2ccc(Cl)c(C(F)(F)F)c2)CCN(CCCC(c2ccc(F)cc2)c2ccc(F)cc2)CC1 | inactive
O=C(c1cc(O)c(O)c(O)c1)c1ccc(O)c(O)c1O | inactive
OCCN1CCN(CCO)CC1 | inactive
CCCCCC(=O)O[C@]1(C(C)=O)CC[C@H]2[C@@H]3CCC4=CC(=O)CC[C@]4(C)[C@H]3CC[C@@]21C | inactive
C=C/C(C)=C/C/C=C(\C)CCC=C(C)C | inactive
C=CCCCCCCCC | inactive
O=C(O)/C=C/c1cnc[nH]1 | inactive
COc1c2ccoc2cc2oc(=O)ccc12 | inactive
CC(O)CC(C)(C)O (centres undefined) | inactive
c1ccc2[nH]cnc2c1 | inactive
Cc1ccc(N)c(S(=O)(=O)O)c1 | inactive

The molecules below were run against Acetylcholinesterase (Homo sapiens) (UniProt P22303) (assay: Acetylcholinesterase (AChE) small molecule antagonists: enzyme-based qHTS assay (AID 1347397; also: nearly all actives have a fitted effect of over 55% in size)). Settings: Potency: AChE enzyme activity inhibition; outcome: AChE enzyme activity inhibition; series mostly up to 115 µM.
How it was run: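 First, recombinant human AChE (50 mU/mL as dispensed) received test compound or DMSO. Second, plates stood 30 min at room temperature. Third, DTNB and acetylthiocholine were added, followed by 10 min at room temperature and colorimetric detection.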

Compound | Potency | activity change, negative = inhibition
CCC/C=C(\C=O)CC | inactive | –
CC1(C)C(=O)N(Cl)C(=O)N1Br | inactive | –
Oc1ccccc1Cc1ccccc1O | inactive | –
CCCCCCCC(=O)OCC(COC(=O)CCCCCCC)OC(=O)CCCCCCC | inactive | –
N=c1nc(N2CCCCC2)cc(N)n1O | inactive | –
COc1cc(C(=O)NCCCCCC(=O)O)cc(OC)c1OC | inactive | –
CCn1cc(C(=O)O)c(=O)c2cnc(N3CCNCC3)nc21 | inactive | –
CCCCCCCC/C=C\CCCCCCCC(=O)OCCOC(=O)CCCCCCC/C=C\CCCCCCCC | inactive | –
O=C(c1ccc(O)cc1)c1ccc(Cl)cc1 | inactive | –
CC(C)(C)C1=CC(=O)C(C(C)(C)C)=CC1=O | inactive | –
CN(C)c1ccc(Cc2ccc(N(C)C)cc2)cc1 | inactive | –
CCC[C@H](N[C@@H](C)C(=O)N1[C@H](C(=O)O)C[C@@H]2CCCC[C@@H]21)C(=O)OCC | inactive | –
O=c1c(O)c(-c2ccc(O)c(O)c2)oc2cc(O)cc(O)c12 | inactive | –
COP(=O)(OC)OC(c1ccc(Cl)cc1)P(=O)(OC)OC (centres undefined) | inactive | –
O=C(c1ccccc1)c1ccc(O)c(O)c1O | inactive | –
O=[N+]([O-])c1ccc(CO)cc1 | inactive | –
CC(C)N1C(=O)c2ccccc2C1=O | inactive | –
C1COCO1 | inactive | –
COCCOC[C@H](CC1(C(=O)NC2CCC(C(=O)O)CC2)CCCC1)C(=O)Oc1ccc2c(c1)CCC2 (some centres undefined) | inactive | –
CC(C)COC(=O)/C=C/c1ccccc1 | inactive | –

Compound | Potency | activity change, negative = inhibition
C[C@@H]1NC(=O)[C@@H](N)CNC(=O)[C@H](C2CCNC(N)=N2)NC(=O)/C(=C/NC(N)=O)NC(=O)[C@H](CNC(=O)C[C@@H](N)CCCN)NC1=O (some centres undefined) | – | -0.97% [at 0.435 µM]
O=C1c2ccccc2CCc2ccccc21 | inactive | –
CCCOC(=O)c1ccc(C(=O)OCCC)nc1 | inactive | –
O=C(O)c1[nH]n(-c2ccc(S(=O)(=O)O)cc2)c(=O)c1N=Nc1ccc(S(=O)(=O)O)cc1 | inactive | –
CCC(C)(C)C1CCCCC1OC(C)=O (centres undefined) | inactive | –
COc1ccc(C(=O)/C(Br)=C\C(=O)O)cc1 | inactive | –
CCOc1ccc(NC(C)=O)cc1N | inactive | –
ClC/C=C\CCl | inactive | –
c1ccc2sc(SSN3CCOCC3)nc2c1 | inactive | –
OC1(c2ccc(Cl)c(C(F)(F)F)c2)CCN(CCCC(c2ccc(F)cc2)c2ccc(F)cc2)CC1 | inactive | –
O=C(c1cc(O)c(O)c(O)c1)c1ccc(O)c(O)c1O | inactive | –
OCCN1CCN(CCO)CC1 | inactive | –
CCCCCC(=O)O[C@]1(C(C)=O)CC[C@H]2[C@@H]3CCC4=CC(=O)CC[C@]4(C)[C@H]3CC[C@@]21C | inactive | –
C=C/C(C)=C/C/C=C(\C)CCC=C(C)C | inactive | –
C=CCCCCCCCC | inactive | –
O=C(O)/C=C/c1cnc[nH]1 | inactive | –
COc1c2ccoc2cc2oc(=O)ccc12 | inactive | –
CC(O)CC(C)(C)O (centres undefined) | inactive | –
c1ccc2[nH]cnc2c1 | inactive | –
Cc1ccc(N)c(S(=O)(=O)O)c1 | inactive | –
